Experimental data as given in the antibiotic and cytotoxicity screens of Wong et al. (2023).
In all, about 39,000 compounds went through this assay and about 1,500 (3.8%) were called active. For the sample, actives were picked, then their nearest neighbours and some compounds at random.

system: HSkMC (human skeletal muscle cells); test: cytotoxicity call (relative viability < 0.9); conditions: 10 µM

| SMILES | cytotoxicity call |
| --- | --- |
| C[C@@H]1CCCCO[C@@H](CN(C)S(=O)(=O)c2ccc(Cl)cc2)[C@@H](C)CN([C@@H](C)CO)C(=O)c2cc(NS(=O)(=O)c3ccc(F)cc3)ccc2O1 | inactive |
| COc1ccc(CN(C)C[C@@H]2OCCCC[C@@H](C)Oc3ccc(NC(=O)Nc4ccc(C(F)(F)F)cc4)cc3C(=O)N([C@H](C)CO)C[C@@H]2C)cc1 | active |
| Cc1ccccc1S(=O)(=O)N1C[C@H](O)COC[C@@H]2O[C@H](CC(=O)NCc3ccccc3Cl)CC[C@H]21 | inactive |
| C[C@@H]1CN([C@H](C)CO)C(=O)c2cc(NC(=O)NC3CCCCC3)ccc2O[C@@H](C)CCCCO[C@H]1CN(C)S(=O)(=O)c1cccs1 | inactive |
| COc1ccc(S(=O)(=O)Nc2ccc3c(c2)CC(=O)N([C@H](C)CO)C[C@H](C)[C@H](CN(C)Cc2ccc(Oc4ccccc4)cc2)O3)cc1 | inactive |
| C[C@H](CO)N1C[C@H](C)[C@H](CN(C)Cc2ccc(Cl)c(Cl)c2)Oc2ccc(NC(=O)Cn3cnnn3)cc2C1=O | inactive |
| O=C1O[C@@H](c2ccccc2)[C@@H](c2ccccc2)N2[C@@H](c3ccc(OCCO)cc3)[C@]3(C(=O)Nc4ccccc43)[C@@H](C(=O)N3CCCCCCC3)[C@H]12 | inactive |
| Cc1ccc(S(=O)(=O)Nc2ccc3c(c2)CC(=O)N([C@H](C)CO)C[C@@H](C)[C@H](CN(C)Cc2ccc(Oc4ccccc4)cc2)O3)cc1 | active |
| O=C(N[C@H]1C=C[C@H](CC(=O)N2CCOCC2)O[C@H]1CO)c1ccccn1 | inactive |
| C[C@@H]1CN([C@@H](C)CO)C(=O)Cc2cc(NS(=O)(=O)c3ccccc3)ccc2O[C@@H]1CN(C)Cc1ccc(Oc2ccccc2)cc1 | active |
| C[C@H](CO)N1C[C@H](C)[C@@H](CN(C)S(=O)(=O)c2ccc(Cl)cc2)OCCCC[C@H](C)Oc2ccc(NC(=O)c3ccccc3)cc2C1=O | inactive |
| Cc1ccc(S(=O)(=O)N(C)C[C@H]2Oc3ccc(NS(=O)(=O)c4ccc(F)cc4)cc3CC(=O)N([C@H](C)CO)C[C@H]2C)cc1 | inactive |
| C[C@@H]1CN([C@H](C)CO)C(=O)c2cc(NS(=O)(=O)c3ccccc3)ccc2O[C@@H](C)CCCCO[C@H]1CN(C)S(=O)(=O)c1ccc(Cl)cc1 | active |
| CC(C)C[C@H](NC(=O)CNC(=O)c1cc(Cl)ccc1Cl)B1OC(=O)C[C@](CC(=O)O)(C(=O)O)O1 | active |
| OCc1ccccc1-n1cncn1 | inactive |
| Cc1noc(C)c1S(=O)(=O)Nc1ccc2c(c1)CC(=O)N([C@@H](C)CO)C[C@H](C)[C@H](CN(C)Cc1ccccc1)O2 | inactive |
| C[C@@H]1CN([C@@H](C)CO)C(=O)Cc2cc(NC(=O)C3CCCCC3)ccc2O[C@H]1CN(C)Cc1ccc(Cl)c(Cl)c1 | inactive |
| C[C@@H]1CN([C@@H](C)CO)C(=O)c2c(c3ccccc3n2C)-c2ccccc2CO[C@H]1CN(C)Cc1ccc(-c2ccccc2)cc1 | inactive |
| C[C@@H]1CCCCO[C@H](CN(C)Cc2ccccc2)[C@H](C)CN([C@H](C)CO)C(=O)c2cc(NC(=O)CCC(F)(F)F)ccc2O1 | inactive |
| Cc1noc(C)c1NC(=O)Nc1ccc2c(c1)C(=O)N([C@@H](C)CO)C[C@@H](C)[C@@H](CN(C)C(=O)C1CCCCC1)OCCCC[C@@H](C)O2 | inactive |

| SMILES | cytotoxicity call |
| --- | --- |
| C[C@H](NC(=O)c1c(N)nn2cccnc12)c1cc2cccc(C#Cc3cnn(C)c3)c2c(=O)n1-c1ccccc1 | active |
| Cc1noc(C)c1S(=O)(=O)Nc1ccc2c(c1)CC(=O)N([C@@H](C)CO)C[C@@H](C)[C@@H](CN(C)S(=O)(=O)c1ccccc1)O2 | inactive |
| C[C@@H]1CCCCO[C@@H](CN(C)CC2CCCCC2)[C@@H](C)CN([C@@H](C)CO)C(=O)c2cc(NC(=O)CCCN(C)C)ccc2O1 | inactive |
| O=C(N[C@@H](c1ccccc1)c1ccc2ccccc2n1)C1CCN(CCOc2ccc(Cl)cc2)CC1 | inactive |
| COc1ccc(CN(C)C[C@H]2OCCCC[C@H](C)Oc3ccc(NC(=O)Nc4ccccc4)cc3C(=O)N([C@@H](C)CO)C[C@@H]2C)cc1 | inactive |
| CC(C)NC(=O)Nc1ccc2c(c1)C(=O)N(C)[C@H]1CC[C@@H](CC(=O)NCc3ccc(F)cc3)O[C@@H]1CO2 | inactive |
| COc1ccc(S(=O)(=O)Nc2ccc3c(c2)CC(=O)N([C@H](C)CO)C[C@@H](C)[C@H](CN(C)Cc2ccc(Cl)c(Cl)c2)O3)cc1 | inactive |
| CC(=O)N1CCc2nc(C(N)=O)sc2CC1 | inactive |
| COCC(=O)N1CC[C@]2(CC1)CN(Cc1cccc(c1)OC)[C@H](CO)c1c2c2ccc(cc2n1C)OC | inactive |
| O=C1O[C@@H](c2ccccc2)[C@@H](c2ccccc2)N2[C@@H](c3ccc(O)cc3)[C@]3(C(=O)Nc4ccc(C#CC5(O)CCCCCC5)cc43)[C@@H](C(=O)N3CCCCCCC3)[C@H]12 | inactive |
| C[C@@H]1CN([C@H](C)CO)C(=O)Cc2cc(NC(=O)CCCCCC(=O)Nc3ccccc3N)ccc2O[C@@H]1CN(C)Cc1ccc(Oc2ccccc2)cc1 | active |
| C[C@@H]1CCCCO[C@H](CN(C)C(=O)CCC(F)(F)F)[C@H](C)CN([C@@H](C)CO)C(=O)c2cc(NS(=O)(=O)c3ccc(Cl)cc3)ccc2O1 | inactive |
| Cn1nnc2c1[C@H](COCC1CC1)CN(C(=O)CS(C)(=O)=O)C2 | inactive |
| COC1C=COC2(C)Oc3c(C)c(O)c4c(O)c(c(C=NN5CCN(C)CC5)c(O)c4c3C2=O)NC(=O)C(C)=CC=CC(C)C(O)C(C)C(O)C(C)C(OC(C)=O)C1C (stereo not given) | inactive |
| OC[C@H]1O[C@@H](Nc2ccccn2)[C@@H](O)[C@@H](O)[C@@H]1O | inactive |
| CCCN(C)C[C@H]1OCCCC[C@@H](C)Oc2ccc(NC(=O)Nc3ccc(F)cc3)cc2C(=O)N([C@@H](C)CO)C[C@H]1C | inactive |
| C[C@H]1CN([C@@H](C)CO)C(=O)Cc2cc(NC(=O)Nc3ccc(C(F)(F)F)cc3)ccc2O[C@H]1CN(C)CC1CCCCC1 | active |
| COc1ccc(S(=O)(=O)Nc2ccc3c(c2)C(=O)N([C@H](C)CO)C[C@@H](C)[C@H](CN(C)Cc2ccc(C(F)(F)F)cc2)OCCCC[C@@H](C)O3)cc1 | inactive |
| COc1ccc(CN(C)C[C@H]2OCCCC[C@H](C)Oc3ccc(NC(=O)c4ccccc4)cc3C(=O)N([C@H](C)CO)C[C@@H]2C)cc1 | inactive |
| C[C@H]1CN([C@@H](C)CO)C(=O)c2cccc(NS(=O)(=O)c3ccc(F)cc3)c2O[C@@H]1CN(C)S(=O)(=O)c1cn(C)cn1 | inactive |
